Mito fusion yeast: blocks mitochondrial division or promotes mitochondrial fusion; AID 485298; actives 0.23% (n = 320,000); S. cerevisiae fusion-defective mutant growth rescue, CellTiterGlo 48 h; Potency, µM (series often up to 46.1 µM), for inactives: top-dose growth rescue (activation), most hits filed as activators; also: % of control where 0% means no effect; nearly all actives have a fitted effect of over 45% in size
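Luminescent cell viability in 1536-well qHTS format served as the measure of rescued growth in ts fusion-mutant S. cerevisiae cultured on non-fermentable YPEG for 48 hours at 37C.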
B2AR arrestin: beta2AR (human) beta-arrestin recruitment activity; P07550; beta-arrestin recruitment to beta2AR, cell-based reporter; Potency, µM (top dose mostly 46.1 µM), for the others: at the highest dose activation, actives largely listed as activators; actives 0.02% (n = 330,000); AID 492947;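 also: 0% = DMSO controls and full agonism = EC100 isoproterenol or metaproterenol; nearly all actives have a fitted effect of over 65% in size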
Target sequence (P07550 whole entry, looked up): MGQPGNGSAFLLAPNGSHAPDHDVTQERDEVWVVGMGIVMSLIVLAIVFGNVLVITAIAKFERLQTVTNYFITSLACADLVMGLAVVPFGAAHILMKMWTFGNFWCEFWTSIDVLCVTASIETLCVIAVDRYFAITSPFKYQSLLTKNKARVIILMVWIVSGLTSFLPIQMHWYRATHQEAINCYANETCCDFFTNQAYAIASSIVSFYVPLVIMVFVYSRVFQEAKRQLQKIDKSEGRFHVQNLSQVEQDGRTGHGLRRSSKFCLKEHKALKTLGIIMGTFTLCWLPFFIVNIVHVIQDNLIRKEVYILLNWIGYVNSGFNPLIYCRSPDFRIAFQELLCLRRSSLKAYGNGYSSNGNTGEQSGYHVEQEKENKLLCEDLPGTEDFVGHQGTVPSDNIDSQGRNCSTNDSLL
BRCA1 expr act: BRCA1 expression activation | MCF7-BRCA1-FFLuc reporter, luminescence, 48 h; response scale: scaled: vehicle 0%, 10 µM genistein 100% | AID 624202 | actives 1.1% (n = 380,000) | Potency, µM (doses to about 46.1 µM), without a hit: top-dose activation, most hits filed as activators; also: nearly all actives have a fitted effect of over 80% in size
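Quantitative HTS in MCF7 cells stably reporting BRCA1 expression via firefly luciferase. Compound treatment lasts 48 h at 37 °C in phenol-red free MEM. Activation is expressed relative to genistein at 10 microM and DMSO.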
ERG Ets-DNA blk: inhibitors of human ERG Ets domain-DNA interaction; Potency, µM (top dose mostly 76.9 µM), without a hit: at the highest dose FP activity, negative = inhibition, usual class: inhibitors; fluorescence polarization, His-ERG Ets domain / labelled DNA; actives 0.028% (n = 370,000); AID 624246; P11308; active = well fitted inhibition curve with a large enough effect in the polarisation, with a control signal flat; inconclusive = small, poorly fitted or top-dose-only effect, or effect the other way, or a change in a side signal; inactive = no such curve, though single readings can be large or run the other way; the % refers to the polarisation;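 also: polarization taken with two DNA probes labelled with fluorescein and Texas red; % of control where 0% means no effect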
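His-tagged ERG Ets domain (1 uM in the protein solution; 300mM KCl, 50mM Tris-HCl, 1mM EDTA, 1mM DTT, pH 7.5) received compound, then a probe mix of 5 nM fluorescein-DNA and 100nM Texas-615-DNA. Fluorescence polarization was read for both dyes.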
An asterisk follows results filed as active; ? = inconclusive; / = no result given; ! = not confirmed by another sample. Only some compounds are listed: those with a hit (about 1.2% of all), similar ones and a draw of the others. Unless noted, calls follow the shape of the dose curve; as a rule, active = well fitted curve in the direction sought with a large enough effect; inconclusive = small, poorly fitted or top-dose-only effect, or another doubt; inactive = no such curve, though single readings can be large; an effect the other way counts as inactive or inconclusive. Potency is read from the fitted curve at half-maximal effect.

SMILES	Mito fusion yeast	B2AR arrestin	BRCA1 expr act	ERG Ets-DNA blk
CC(C)n1nnnc1SCC(=O)N1N=C(c2cccs2)CC1c1cccs1 (stereo not drawn)	8%	0%	13µM*	5%
CCOc1ccc(CCNC(=O)C2CCN(C(=O)c3cc4sccc4n3CC)CC2)cc1OCC	/	/	/	1%
COc1ccc(OC)c(S(=O)(=O)NCCc2sc(C)nc2C)c1	/	/	17%	-5%
COc1ccc(C(=O)N2CCc3ccccc32)cc1	1%	0%	11µM*	0%
CCc1ccc(NC(=O)CSc2nc(C)cc(COC)c2C#N)cc1	/	/	2%	-1%
O=C(CCNS(=O)(=O)c1ccc2c(c1)CCN2C(=O)C1CC1)N1CCN(c2ccc(F)cc2)CC1	/	/	-22%	3%
O=[N+]([O-])c1ccc2nc(N3CCCC3)sc2c1	0%	0%	8.9µM*	6%
Cc1ccc(OCC(=O)N(Cc2ccc(Cl)cc2)Cc2ccco2)cc1C	/	/	/	2%
C/C(N)=C(/C#N)C(=O)CSc1nnc(Nc2cccc(C)c2C)s1	1%	-1%	11µM*	7%
c1ccc(OCCn2c(COc3ccccc3)nc3ccccc32)cc1	/	/	/	0%
CN(CC(=O)Nc1ccc(Br)cc1)S(=O)(=O)c1cccc2nsnc12	/	/	/	-5%
O=C(Nc1nccs1)Oc1ccccc1	2%	-1%	2%	-9%
CC(C)CCn1c(NCCc2ccccc2)nc2c1c(=O)n(C)c(=O)n2C	18µM*	0%	-25%	3%
COc1cc(OC)cc(C(=O)Nc2ccc3nc4n(c(=O)c3c2)CCCCC4)c1	-5%	0%	4.5µM*	5%
O=C(Cn1ncc2c(Cl)cccc21)NCc1cccc(Cl)c1	/	/	/	3%
Cc1ccc2oc(C(=O)N(Cc3sccc3C)C3CCS(=O)(=O)C3)c(C)c2c1 (stereo not drawn)	/	/	/	12%
O=C(c1ccccc1Br)N1CCCC(c2nc(-c3cccs3)no2)C1 (stereo not drawn)	16%	0%	39%	-1%
CCCCN1CCc2nc(N3CCN(c4ncccn4)CC3)ncc2C1	/	/	/	1%
O=C(NCc1ccc(F)cc1)c1nc(-c2cccs2)no1	-4%	0%	4%	6%
N#C/C(=C\c1cccs1)C(=O)Nc1nccs1	2%	0%	14µM*	15%
c1ccc(CN2CCC3(CCCc4ccccc43)CC2)cc1	23µM*!	0%	-21%	-3%
O=C(Nc1ccc(O)cc1)c1ccc(NC(=O)c2cccs2)cc1	2%	0%	4µM*	7%
CN(C)/C=N/c1ncc(C(=O)c2ccccc2)s1	-2%	0%	5.6µM*	5%
Cc1ccc(C)c(NC(=O)Cn2c(=O)n(Cc3ccc4c(c3)OCO4)c(=O)c3oc4ccccc4c32)c1	/	/	/	-1%
COc1ccc(CCNc2ncnc3nc[nH]c23)cc1	/	/	51%	/
SMILES	Mito fusion yeast	B2AR arrestin	BRCA1 expr act	ERG Ets-DNA blk
c1cc2c(cc1Cc1cncc(Cc3ccc4c(c3)OCO4)c1)OCO2	/	/	16%	/
O=C(COc1ccc(Cl)cc1Br)NC(=O)NC1CCCC1	23%	0%	13µM*	7%
Cc1ccc(C)c2sc(N3CCN(C(=O)c4ccc([N+](=O)[O-])o4)CC3)nc12	20µM*	0%	-84%	-7%
O=C(CCc1ccccc1)Nc1ccc(N2CCCCC2)cc1	-11%	-1%	11µM*	-5%
COc1cc(CNC(=O)CCCCCCC(C)C)ccc1O	18µM*!	0%	-1%	-9%
CCOc1ccc(NS(=O)(=O)c2cc(NC(=O)c3cccc(C)c3)ccc2Cl)cc1	22µM*	0%	-65%	6%
CC(C)(C)c1nnc(SCC(=O)Nc2ccc(N3CCCCC3)cc2)n1N	2%	0%	4µM*	1%
Cc1ccc(-c2noc(C3CCCN(C(=O)c4ccccc4)C3)n2)o1 (stereo not drawn)	-2%	-1%	10µM*	-1%
O=C1C=C(NC2CCCC2)CC(c2ccccc2)C1 (stereo not drawn)	0%	3.5µM*	-12%	-2%
COc1ccc(C2C(C(=O)Nc3ccccc3)=C(C)Nc3nc(-c4ccccc4Cl)nn32)cc1OC (stereo not drawn)	/	/	/	1%
O=C(COc1ccc2c(c1)CCC2)N1CCc2ccccc21	3%	-1%	10µM*	2%
COC(=O)c1ccc(NC(=O)CN(c2ccc(OC)cc2)S(C)(=O)=O)cc1	0%	0%	11µM*	7%
COCC(=O)n1nc(-c2ccc(C)cc2)nc1NCc1ccc(F)cc1	-2%	0%	10µM*	-7%
N/C(=N\OC(=O)Cc1ccccc1)c1ccccc1Cl	-8%	0%	14µM*	6%
OCC1O[C@H]([S-])[C@H](O)[C@@H](O)[C@@H]1O.[Au+] (stereo partly drawn)	4%	/	/	/
COc1ccccc1NC(=O)Nc1ccc(N2CCOCC2)cc1	1%	0%	7.1µM*	2%
Cc1ccc2nc(SCC(=O)c3ccccc3)nc(=O)n2c1	4%	1%	88%	-4%
Cc1cccc(-c2nc3c4ccccc4nc(N4CCN(c5cccc(Cl)c5)CC4)n3n2)c1	/	/	/	0%
CCc1nnc(NC(=O)CSc2ccc(-c3ccc(-n4cccn4)cc3)nn2)s1	-10%	0%	10µM*	3%
Cc1snc(SCC(=O)c2ccc(F)cc2)c1C#N	0%	0%	8.9µM*	-8%
Cc1cccc(NC(=O)c2cc(-c3cc(C)ccc3O)n[nH]2)c1	0%	0%	1.6µM*	-6%
CN(CC(=O)Nc1ccccc1Cl)C(=O)c1cc(-c2cccs2)nn1-c1ccccc1	11%	0%	-4%	9%
CCN(CC)c1ccc(C(=O)Nc2ccccc2)cc1[N+](=O)[O-]	18%	0%	10µM*	14%
O=C(Nc1ccc2c(c1)OCO2)Nc1ccccn1	-12%	0%	2.5µM*	3%
Nc1c(-c2ccc(Cl)cc2)cnn1-c1ccccc1	0%	-1%	?	4%
SMILES	Mito fusion yeast	B2AR arrestin	BRCA1 expr act	ERG Ets-DNA blk
COc1cccc(CCn2c(N)cc(=O)[nH]c2=S)c1OC	/	/	0%	/
CC1CCc2c(sc3nc(-c4cc5ccccc5oc4=O)nc(Cl)c23)C1 (stereo not drawn)	/	/	42%	9%
FC(F)(F)c1cnc(Oc2ccc(-c3nnco3)cc2)c(Cl)c1	10%	0%	8%	7%
CC(C)(C)c1nnc(NC(=S)Nc2ccccc2)s1	4%	3%	2.8µM*	12%
COc1ccc(CN(Cc2ccco2)c2cnc(S(C)(=O)=O)nc2C(=O)Nc2ccc(C)c(C)c2)cc1	/	/	/	1%
CSc1ccccc1-c1nnc(-c2ccc(Cl)cc2Cl)o1	-1%	0%	7.9µM*	-1%
O=C(NCc1ccccc1Cl)c1ccc2oc(=O)n(Cc3ccccc3)c2c1	/	/	-25%	-1%
O=C(c1cccc([N+](=O)[O-])c1)n1nc(-c2ccccc2)nc1NCc1ccccc1	0%	-1%	10µM*	1%
Cc1cc(-c2ccc(C(=O)O)s2)cnc1N	-4%	0%	7.1µM*	-4%
O=C(Nc1nnc(-c2ccco2)o1)c1ccc(Cl)s1	8%	0%	11%	6%
CCCCCCN1C=CC=C/C1=C/C=C(C#N)C#N	13µM*	-2%	-10%	-3%

Assay outcomes deposited in PubChem by National Center for Advancing Translational Sciences (NCATS).
